Test results as given in PubChem BioAssay (EPA / NIEHS).
Records with an inconclusive call do not appear. Activity calls are given as the source filed them. Rule for the calls, unless noted: active = hit-call score of the fitted dose curve at least 0.9, where 1 is the maximum; inconclusive = response in the unintended direction; inactive = score below 0.9.

Experiment: Tanguay_ZF_120hpf_TR_legacy: (Legacy) Oregon State University Tanguay Lab 120 Hour Post-fertilization zebrafish Assay for Touch Response (AID 2283667)
How it was run: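 Readout is presence or absence of touch response in 120 hpf zebrafish larvae, assessed by brightfield observation after continuous static exposure at 28C. Final vehicle was 0.64% (vol/vol) DMSO.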

| SMILES | outcome | AC50 |
| --- | --- | --- |
| ClC1=C(Cl)[C@]2(Cl)[C@@H]3[C@@H]4C[C@@H]([C@H]5O[C@@H]45)[C@@H]3[C@@]1(Cl)C2(Cl)Cl | inactive |  |
| O=NN(c1ccccc1)c1ccccc1 | inactive |  |
| CCOC(=O)C(O)(c1ccc(Cl)cc1)c1ccc(Cl)cc1 | inactive |  |
| O=S(=O)(O)C(F)(F)C(F)(F)C(F)(F)C(F)(F)C(F)(F)C(F)(F)F |  | 25.9 µM (active) |
| CN(C)CCO | inactive |  |
| Oc1ccc(Cl)cc1Cl | inactive |  |
| Cc1cc(-c2ccc(N)c(C)c2)ccc1N | inactive |  |
| ClC1=C(Cl)[C@]2(Cl)[C@@H]3[C@H]4C[C@H]([C@@H]5O[C@H]45)[C@@H]3[C@@]1(Cl)C2(Cl)Cl |  | 81.5 µM (active) |
| N#Cc1ccc(N(CC(N)=O)CC(F)(F)F)cc1C(F)(F)F | inactive |  |
| Nn1cnnc1 | inactive |  |
| ClC(Cl)=C(c1ccc(Cl)cc1)c1ccc(Cl)cc1 | inactive |  |
| O=C(NC(=O)c1cc(F)c(F)cc1Cl)Nc1cc(F)ccc1N1CCC(C(=O)O)CC1 | inactive |  |
| Cc1cc2c3c(c1)C(c1ccccc1)=N[C@@H](NC(=O)c1ccncc1)C(=O)N3CC2 | inactive |  |
| CC(C)(O)C(=O)Nc1ccc([N+](=O)[O-])c(C(F)(F)F)c1 | inactive |  |
| c1cc2ccc3cccc4ccc(c1)c2c34 | inactive |  |
| Cc1cc(O)ccc1Cl | inactive |  |
| CC1=C2C[C@H]3[C@@H](CC=C4C[C@@H](O)CC[C@@]43C)[C@@H]2CC[C@]12O[C@@H]1C[C@H](C)CN[C@H]1[C@H]2C |  | 22.5 µM (active) |
| O=C(O)C(F)(F)C(F)(F)C(F)(F)C(F)(F)C(F)(F)F | inactive |  |
| Cc1cccc([N+](=O)[O-])c1 | inactive |  |
| C[C@]12CCC(=O)C=C1CC[C@@H]1[C@@H]2CC[C@@]2(C)[C@H]1CC[C@]2(C)O | inactive |  |
| CO/C=C(/C(=O)OC)c1ccccc1COc1cccc(C(F)(F)F)n1 |  | 13.2 µM (active) |
| Cc1ccccc1O | inactive |  |
| Clc1ccc(Cl)cc1 | inactive |  |
| CCC(C)c1cc([N+](=O)[O-])cc([N+](=O)[O-])c1O (configuration not stated) | inactive |  |
| CCCN(CCC)N=O | inactive |  |
| NS(=O)(=O)C(F)(F)C(F)(F)C(F)(F)C(F)(F)C(F)(F)C(F)(F)C(F)(F)C(F)(F)F | inactive |  |
| CCOCCOC(C)=O | inactive |  |
| C=CC(=O)NCNC(=O)C=C | inactive |  |

Experiment: CCTE_Padilla_ZF_144hpf_TERATOSCORE: (Legacy) CCTE's 144 Hour Post-fertilization zebrafish Assay Teratoscore, Padilla Lab (AID 2283679; active = hit-call score of the fitted dose curve at least 0.9, where 1 is the maximum; inactive = score below 0.9;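 note: zebrafish embryos with chorions exposed by immersion from 6-8 hpf to 5 dpf with daily renewal; teratogenicity score from eye scoring of death hatching and malformations at 144 hpf; higher score means more developmental defects relative to DMSO baseline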)
How it was run: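 Larvae scored by eye at 144 hpf for death, hatching and malformations after a day in clean Hanks'. Before that, daily-renewed exposure at 80 uM (0.4% DMSO, 26C) from roughly 6-8 hpf through 5 dpf, 4 embryos per chemical.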

| SMILES | AC50 |
| --- | --- |
| c1cc2ccc3cccc4ccc(c1)c2c34 | 13.5 µM (active) |
| Cc1cc(O)ccc1Cl | 112 µM (active) |
| C[C@]12CCC(=O)C=C1CC[C@@H]1[C@@H]2CC[C@@]2(C)[C@H]1CC[C@]2(C)O | 24.4 µM (active) |
| NS(=O)(=O)C(F)(F)C(F)(F)C(F)(F)C(F)(F)C(F)(F)C(F)(F)C(F)(F)C(F)(F)F | 0.45 µM (active) |
